Several values for one entry are separate records, joined by “and”; a condition that tells them apart may be missing. Equal values may be shown once. Among all 5,500 compounds or so, about 2,000 (36%) were called active. Inconclusive results (about 18%) are left out. Rule as the data show it: active = normalized growth mostly below about 0.91 (no sharp cut-off); inconclusive = no clear call, values can overlap the other calls; inactive = mostly above about 0.92. Some of the results follow.
Experiment: chemical genetic growth profiling, strain panel (AID 1159580);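 also: tested at 20 µM; growth read once vehicle control cultures reached saturation at 30 °C; 1 = growth at the plate median or of vehicle wells; lower values mean less growth of the strain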
Conditions: S. cerevisiae deletion strains, growth OD

Measured: normalized growth

Cn1nnnc1SCC1=C(C(=O)O)N2C(=O)C(NC(=O)C(OC=O)c3ccccc3)C2SC1 (stereo unspecified)
inactive: locus YAL021C, strain ccr4, hits give low values 1.02 | locus YAL026C, strain drs2, hits give low values 0.999 | locus YAL030W, strain snc1, hits give low values 1 | locus YBL061C, strain skt5, hits give low values 1.01 | locus YBR009C, strain hhf1, hits give low values 1.04 | locus YBR021W, strain FUR4, hits give low values 0.986 | locus YBR023C, strain chs3, hits give low values 0.998 | locus YBR171W, strain sec66, hits give low values 0.984 | locus YBR229C, strain ROT2, hits give low values 1 | locus YBR231C, strain swc5, hits give low values 1.01 | locus YBR279W, strain paf1, hits give low values 0.999 | locus YCL011C, strain gbp2, hits give low values 1 | locus YCL016C, strain dcc1, hits give low values 1 | locus YCL029C, strain bik1, hits give low values 1.03 | locus YCL061C, strain MRC1, hits give low values 0.991 | locus YCL069W, strain vba3, hits give low values 0.992 | locus YCR088W, strain abp1, hits give low values 0.998 | locus YDL005C, strain med2, hits give low values 0.991 | locus YDL035C, strain GPR1, hits give low values 1.01 | locus YDL040C, strain nat1, hits give low values 1 | locus YDL074C, strain BRE1, hits give low values 1.02 | locus YDL101C, strain DUN1, hits give low values 1.01 | locus YDL134C, strain PPH21, hits give low values 1.01 | locus YDL185W, strain tfp1, hits give low values 1.01 | locus YDL192W, strain arf1, hits give low values 1.02 | locus YDR001C, strain nth1, hits give low values 0.991 | locus YDR069C, strain doa4, hits give low values 1 | locus YDR101C, strain arx1, hits give low values 1.03 | locus YDR137W, strain rgp1, hits give low values 1.02 | locus YDR150W, strain NUM1, hits give low values 1 | locus YDR159W, strain sac3, hits give low values 0.979 | locus YDR162C, strain NBP2, hits give low values 1.01 | locus YDR195W, strain ref2 0.949 | locus YDR297W, strain sur2, hits give low values 0.992 | locus YDR318W, strain mcm21, hits give low values 1.02 | locus YDR334W, strain swr1, hits give low values 0.995 | locus YDR335W, strain msn5, hits give low values 1 | locus YDR388W, hits give low values 1.02 | locus YDR392W, strain spt3, hits give low values 0.995 | locus YDR502C, strain sam2, hits give low values 1.02 | locus YEL003W, strain gim4, hits give low values 1 | locus YEL037C, strain rad23, hits give low values 0.994 | locus YEL061C, strain CIN8 (second series), hits give low values 0.991 | locus YEL061C, strain CIN8, hits give low values 1 | locus YER015W, strain faa2, hits give low values 1 | locus YER016W, strain bim1, hits give low values 0.997 | locus YER110C, hits give low values 1.03 | locus YER111C, strain swi4, hits give low values 0.998 | locus YER155C, strain BEM2 (second series), hits give low values 0.977 | locus YER155C, strain BEM2, hits give low values 0.99 | locus YER167W, strain BCK2, hits give low values 1 | locus YFR010W, strain ubp6, hits give low values 0.995 | locus YGL078C, strain dbp3, hits give low values 1.03 | locus YGL086W, strain mad1, hits give low values 1.01 | locus YGL167C, strain pmr1, hits give low values 1 | locus YGL173C, strain kem1, hits give low values 0.997 | locus YGL227W, strain vid30, hits give low values 0.993 | locus YGL240W, strain doc1, hits give low values 0.978 | locus YGL248W, strain PDE1, hits give low values 1.01 | locus YGL253W, strain hxk2, hits give low values 1.01 | locus YGR078C, strain PAC10, hits give low values 0.994 | locus YGR135W, strain pre9, hits give low values 1.02 | locus YGR229C, strain SMI1, hits give low values 1.01 | locus YGR252W, strain gcn5, hits give low values 1.03 | locus YHR013C, strain ard1, hits give low values 1 | locus YHR027C, strain rpn1, hits give low values 0.995 | locus YHR030C, strain SLT2, hits give low values 0.999 and 1.01 | locus YHR079C, strain IRE1 (second series), hits give low values 1.02 | locus YHR079C, strain IRE1, hits give low values 0.985 | locus YHR094C, strain hxt1, hits give low values 1.03 | locus YHR129C, strain ARP1, hits give low values 0.998 | locus YHR142W, strain chs7, hits give low values 1.02 | locus YHR200W, strain rpn10, hits give low values 1.02 | locus YIL066C, strain RNR3, hits give low values 1 | locus YIL073C, strain SPO22, hits give low values 1.07 | locus YIL125W, strain kgd1, hits give low values 1.01 | locus YIR030C, strain dcg1, hits give low values 1.03 | locus YJL092W, strain hpr5, hits give low values 0.993 | locus YJL095W, strain BCK1 (second series), hits give low values 1.01 | locus YJL095W, strain BCK1, hits give low values 1 and 0.969 | locus YJL115W, strain asf1, hits give low values 0.985 | locus YJL129C, strain trk1, hits give low values 1 | locus YJL134W, strain LCB3, hits give low values 1 | locus YJL154C, strain vps35, hits give low values 1 | locus YJL164C, strain tpk1, hits give low values 1.01 | locus YJL166W, strain qcr8, hits give low values 1.01 | locus YJL168C, strain set2, hits give low values 1.01 | locus YJL187C, strain SWE1 (second series), hits give low values 1 | locus YJL187C, strain SWE1, hits give low values 0.986 | locus YJR043C, strain POL32, hits give low values 1.01 | locus YJR066W, strain TOR1, hits give low values 0.954
